Test results reported in PubChem BioAssay AID493221 (Johns Hopkins Ion Channel Center, 2011).
Screen size: about 2,400 compounds; about 1,700 (71%) were called active.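 The calls were made as follows: active = choline transporter activity left, mean of duplicates at 10 µM, below buffer-only control mean minus 3 SD; inactive = the rest.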 So high a share suggests a set chosen from earlier hits. Not all results are given here.

target: High affinity choline transporter 1 (Homo sapiens) (UniProt Q9GZV3); assay: human choline transporter blockers – cell-based, membrane potential dye, duplicate, confirmation (AID 493221); conditions: CHT-expressing cells, at 10 µM, LV-to-AA substituted CHT, HEK293 cells
Sequence (Q9GZV3 whole entry, looked up): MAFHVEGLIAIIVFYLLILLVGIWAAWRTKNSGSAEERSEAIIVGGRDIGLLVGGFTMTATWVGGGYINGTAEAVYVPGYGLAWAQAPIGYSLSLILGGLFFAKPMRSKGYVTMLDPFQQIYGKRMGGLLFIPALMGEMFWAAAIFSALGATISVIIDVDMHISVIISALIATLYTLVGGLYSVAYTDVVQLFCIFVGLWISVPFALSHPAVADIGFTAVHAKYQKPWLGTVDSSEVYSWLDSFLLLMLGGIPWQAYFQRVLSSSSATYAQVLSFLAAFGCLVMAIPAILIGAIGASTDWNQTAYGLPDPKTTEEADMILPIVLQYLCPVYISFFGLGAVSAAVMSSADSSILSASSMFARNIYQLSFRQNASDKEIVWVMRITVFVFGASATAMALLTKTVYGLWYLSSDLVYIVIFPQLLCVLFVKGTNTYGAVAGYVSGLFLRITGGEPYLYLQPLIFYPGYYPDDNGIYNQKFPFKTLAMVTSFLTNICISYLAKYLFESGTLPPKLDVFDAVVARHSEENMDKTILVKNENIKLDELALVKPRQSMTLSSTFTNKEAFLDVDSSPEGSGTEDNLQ

Compound	CHT activity remaining % of control (hits give low values)
O=C1/C(=C/c2ccc(F)cc2)SC(=S)N1NS(=O)(=O)c1ccccc1	71.2% (active)
O=C(NCCCn1ccnc1)C(=O)c1cn(CC(=O)N2CCCCCC2)c2ccccc12	59.8% (active)
CC(C)n1c(=S)[nH]c2cc(C(F)(F)F)ccc21	59.3% (active)
O=C(Cn1nc(C(F)(F)F)c2c1CCC2)NCc1ccc(F)cc1	63.8% (active)
Cc1cccnc1NC(=O)c1cccc(S(=O)(=O)N2CCN(c3ccc(F)cc3)CC2)c1	56.9% (active)
O=C(c1cccs1)C1C(c2ccc(Br)cc2)NC(=S)NC1(O)C(F)(F)F (configuration not stated)	54.2% (active)
Cc1c(C(=O)OC(C)C)sc(NC(=O)c2cccnc2)c1C#N	61.9% (active)
O=S(=O)(Cc1cc(Cl)nc(-c2cccnc2)n1)c1ccccc1	60.6% (active)
Cc1ccc2c(C)c(C(=O)N3CCC(N4CCC(C(=O)NC5CC5)CC4)CC3)oc2c1	61.6% (active)
CC(=O)OCCOCn1cnn2c(=O)c(Br)c(C)nc12	37.2% (active)
CCn1c(SCCC(C)C)nnc1-c1c[nH]c2ccccc12	67.1% (active)
CC(C)(C)c1ccc(C(=O)CSc2ncn[nH]2)cc1	42.8% (active)
Cc1cc(NS(=O)(=O)c2ccc(NC(=O)C(C)Oc3cccc(C)c3C)cc2)nc(C)n1 (configuration not stated)	13.3% (active)
CC(C)CCn1c(CN(C)Cc2ccccc2)nc2c1c(=O)n(C)c(=O)n2C	inactive
O=C(Nc1nonc1-c1ccc(Cl)cc1)c1ccco1	68.2% (active)
COc1ccc(OCC(=O)OCCN(C)C)cc1	11.5% (active)
CCN(CC(=O)NCc1ccc(Cl)cc1)C(=O)CSc1ccccc1	inactive
Cc1ccc2nc(Nc3ccccc3)cc(C)c2c1	49.7% (active)
Cn1c2ccccc2c(=O)c2c(O)cccc21	65.5% (active)
O=C(/C=C/c1cn(-c2ccccc2)nc1-c1ccc2c(c1)OCCO2)NCCCN1CCOCC1	26.1% (active)
CC(=O)N1CCN(S(=O)(=O)c2cccc(C(=O)NC3CCC(C)CC3)c2)CC1 (configuration not stated)	70.5% (active)

Compound	CHT activity remaining % of control (hits give low values)
COc1ccc2c(c1)OC(O)(C(F)(F)C(F)F)CC2=O (configuration not stated)	25.8% (active)
CN(C)c1ccc(Nc2c3c4c(cccc4n(C)c2=O)C(=O)c2ccccc2-3)cc1	42.1% (active)
O=C(c1c(F)cccc1Cl)N1CCN(S(=O)(=O)c2ccc3c(c2)OCCCO3)CC1	inactive
Cc1ccc(C(=O)NC2CCCC(C)C2C)cc1S(=O)(=O)N1CCCCC1 (configuration not stated)	43.5% (active)
O=C(Cn1ncc2c3ccccc3n(Cc3ccccc3)c2c1=O)NCCCN1CCOCC1	32.8% (active)
CC(=O)c1ccc(Oc2cc(C)nc(-n3nc(C)cc3C)n2)cc1	inactive
CCC(=O)Nc1nnc(S(=O)(=O)N(CC(C)C)c2ccccc2)s1	inactive
C/C(=N\NC(N)=S)c1cccnc1	inactive
COc1ccc(/C=C2/SC(=O)N(CCCCCC(=O)Nc3ccccc3C(=O)O)C2=S)cc1	29.7% (active)
Cc1ccc(S(=O)(=O)/N=C(/NC(=S)Nc2c(C)n(C)n(-c3ccccc3)c2=O)c2ccccc2)cc1	39.1% (active)
Cc1oc2cc([N+](=O)[O-])c(O)c([N+](=O)[O-])c2c1C(=O)c1ccc(Br)cc1	inactive
CC(Oc1ccc2ccccc2c1)C(=O)NNC(=S)NC(=O)c1ccco1 (configuration not stated)	67% (active)
COc1ccc(N2C(=O)CNC2=S)cc1	inactive
COc1ccc(-n2nnnc2CNC(=O)c2ccc3ccccc3c2)cc1	56.6% (active)
O=[N+]([O-])c1ccccc1Nc1ccc(O)cc1	42.1% (active)
Cc1cccc(-c2nc3ccc(C(=O)NCCN4CCN(C)CC4)cc3nc2-c2cccc(C)c2)c1	40% (active)
Cc1ccccc1-n1c(C)cc(/C=N/NC(=O)c2ccc(CN3CCOCC3)cc2)c1C	69.4% (active)
CCCCCn1c(=O)c(C(=O)OCC)c(Cl)c2ccccc21	45.3% (active)
COC(=O)CN1C(C)=Nc2ccc(Br)cc2C1c1ccccc1 (configuration not stated)	inactive
CCC(Oc1ccccc1C)C(=O)Nc1ccc(S(=O)(=O)Nc2cc(C)on2)cc1 (configuration not stated)	46.2% (active)
CCC(C(=O)N1CCOCC1)n1c(C(=O)OC)cc2occc21 (configuration not stated)	55% (active)

Compound	CHT activity remaining % of control (hits give low values)
Cc1ccccc1-n1nnc2c(=O)oc3ccccc3c21	inactive
CCOCCCN(C)C1CCN(C(=O)c2oc3ccccc3c2NC(=O)COc2cccc(C)c2)CC1	44.8% (active)
O=S(=O)(Nc1ccc(Cl)cn1)c1cnc(Cl)c(Br)c1	inactive
CN(Cc1ccccc1)CC(O)COc1ccc(CNCc2cc3ccccc3s2)cc1 (configuration not stated)	53.6% (active)
CC(C)(C)NC(=O)NC(=O)CN1CCC(Cc2ccccc2)CC1	43.5% (active)
O=C(Nc1ccccc1C(=O)NCCCn1ccnc1)c1ccc(Cl)cc1Cl	52.6% (active)
CC(C)(C)C(=O)/C(C#N)=C/c1ccc(O)cc1	68.6% (active)
CCN(CC)Cc1c(C(=O)N/N=C/c2cccc(OCc3ccc(F)cc3)c2)nnn1-c1nonc1N	inactive
CCOC(=O)N1CCN(C(=O)c2ccc(CN(c3ccc(C)c(C)c3)S(C)(=O)=O)cc2)CC1	inactive
CCc1nc(C)cn1S(=O)(=O)c1cc([N+](=O)[O-])ccc1Cl	inactive
Cc1ccc(SC(CC(=O)c2ccc(C(C)(C)C)cc2)C(=O)O)cc1 (configuration not stated)	42% (active)
Cc1ccc(CS(=O)(=O)c2ncc(Cl)c(C(=O)Nc3nnc(C)s3)n2)cc1	25.2% (active)
Cc1ccc(C(=O)N/C(=C/C=C/c2ccccc2)C(=O)NCc2ccco2)cc1	47.3% (active)
CCOC(=O)C1(CCOC)CCN(Cc2ccc(C(=O)OC)cc2)CC1	71% (active)
CCOC(=O)N1CCN(C(=O)C2CCN(c3ncnc4c3sc3cccc(F)c34)CC2)CC1	68.8% (active)
CCS(=O)(=O)C1=NSC2=NC(=O)/C(=C\c3ccc(OS(=O)(=O)c4ccccc4)cc3)C(=N)N21	53.4% (active)
CCc1cc2c(N3CCN(c4nnc(CC)s4)CC3)ncnc2s1	67.1% (active)
CC(NC(=O)c1ccc(N2CCNCC2)c([N+](=O)[O-])c1)C12CC3CC(CC(C3)C1)C2 (configuration not stated)	52.3% (active)
CCOc1ccc(/C=C2\SC(=S)N(NC(=O)c3ccncc3)C2=O)cc1OC	69.4% (active)
O=C(C1CCN(S(=O)(=O)c2ccc(Br)s2)CC1)N1CCN(c2ccccc2)CC1	41.8% (active)
